According to PubChem BioAssay AID1159580 (chemical genetic matrix, 2015):
The campaign covered roughly 5,500 compounds. About 2,000 (36%) were called active. Inconclusive results (about 18%) are left out. This is one part of the list. Unmarked numbers belong to inactive results. No stated cut-off is given here; in the data, active means normalized growth mostly below about 0.91 (no sharp cut-off); inconclusive means no clear call, values can overlap the other calls; inactive means mostly above about 0.92.

Assay: chemical genetic growth profiling, strain panel (AID 1159580);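 further: tested at 20 µM; growth read once vehicle control cultures reached saturation at 30 °C; 1 = growth at the plate median or of vehicle wells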
Conditions: S. cerevisiae deletion strains, growth OD
[1] = locus YDL101C, strain DUN1, stronger effect = lower value
[2] = locus YHR030C, strain SLT2, stronger effect = lower value

CC(C)(C)c1csc(NC(=O)Nc2ccc(Cl)cc2)n1
normalized growth (locus YAR019C, strain CDC15, stronger effect = lower value): 0.989 | normalized growth (locus YBL105C, strain PKC1, stronger effect = lower value): 0.972 | normalized growth (locus YBR135W, strain CKS1, stronger effect = lower value): 0.973 | normalized growth (locus YBR136W, strain MEC1, stronger effect = lower value): 0.976 | normalized growth (locus YBR160W, strain CDC28, stronger effect = lower value): 0.985 | normalized growth (locus YDL017W, strain CDC7, stronger effect = lower value): 0.982 | normalized growth (locus YDL028C, strain MPS1, stronger effect = lower value): 0.973 | normalized growth [1]: 0.974 | normalized growth (locus YDL108W, strain KIN28, stronger effect = lower value): 0.978 | normalized growth (locus YDL132W, strain cdc53, stronger effect = lower value): 0.974 | normalized growth (locus YDL214C, strain PRR2, stronger effect = lower value): 0.684 (active) | normalized growth (locus YDR052C, strain DBF4, stronger effect = lower value): 0.983 | normalized growth (locus YDR054C, strain cdc34, stronger effect = lower value): 0.974 | normalized growth (locus YDR226W, strain ADK1, stronger effect = lower value): 0.973 | normalized growth (locus YDR477W, strain SNF1, stronger effect = lower value): 0.605 (active) | normalized growth (locus YER123W, strain YCK3, stronger effect = lower value): 0.466 (active) | normalized growth (locus YER133W, strain GLC7, stronger effect = lower value): 0.534 (active) | normalized growth (locus YFL009W, strain cdc4, stronger effect = lower value): 0.972 | normalized growth (locus YFL029C, strain CAK1, stronger effect = lower value): 0.97 | normalized growth (locus YFR003C, strain YPI1, stronger effect = lower value): 0.981 | normalized growth (locus YFR019W, strain FAB1, stronger effect = lower value): 0.722 (active) | normalized growth (locus YFR028C, strain CDC14, stronger effect = lower value): 0.97 | normalized growth (locus YGR040W, strain KSS1, stronger effect = lower value): 0.634 (active) | normalized growth (locus YGR052W, strain FMP48, stronger effect = lower value): 0.304 (active) | normalized growth (locus YGR092W, strain DBF2, stronger effect = lower value): 0.48 (active) | normalized growth [2]: 0.39 (active) | normalized growth (locus YHR079C, strain IRE1, stronger effect = lower value): 0.509 (active) | normalized growth (locus YHR082C, strain KSP1, stronger effect = lower value): 0.466 (active) | normalized growth (locus YHR205W, strain SCH9, stronger effect = lower value): 0.583 | normalized growth (locus YIL147C, strain SLN1, stronger effect = lower value): 0.972 | normalized growth (locus YJL095W, strain BCK1, stronger effect = lower value): 0.345 (active) | normalized growth (locus YJL128C, strain PBS2, stronger effect = lower value): 0.905 | normalized growth (locus YJL157C, strain FAR1, stronger effect = lower value): 0.81 | normalized growth (locus YJR016C, strain ILV3, stronger effect = lower value): 0.981 | normalized growth (locus YJR066W, strain TOR1 (second series), stronger effect = lower value): 0.625 (active) | normalized growth (locus YJR066W, strain TOR1, stronger effect = lower value): 0.452 (active) | normalized growth (locus YKL048C, strain ELM1, stronger effect = lower value): 0.609 (active) | normalized growth (locus YKL067W, strain YNK1, stronger effect = lower value): 0.732 (active) | normalized growth (locus YKL101W, strain HSL1, stronger effect = lower value): 0.441 (active) | normalized growth (locus YKL193C, strain SDS22, stronger effect = lower value): 0.981 | normalized growth (locus YKL203C, strain TOR2, stronger effect = lower value): 0.565 (active) | normalized growth (locus YLR113W, strain HOG1, stronger effect = lower value): 0.28 (active) | normalized growth (locus YLR133W, strain CKI1, stronger effect = lower value): 0.687 (active) | normalized growth (locus YLR403W, strain SFP1, stronger effect = lower value): 0.601 (active) | normalized growth (locus YML070W, strain DAK1, stronger effect = lower value): 0.441 (active) | normalized growth (locus YMR001C, strain CDC5, stronger effect = lower value): 0.97 | normalized growth (locus YMR205C, strain PFK2 (second series), stronger effect = lower value): 0.705 (active) | normalized growth (locus YMR277W, strain FCP1, stronger effect = lower value): 0.974 | normalized growth (locus YNL006W, strain LST8, stronger effect = lower value): 0.979 | normalized growth (locus YNL020C, strain ARK1, stronger effect = lower value): 0.67 (active) | normalized growth (locus YNL161W, strain CBK1, stronger effect = lower value): 0.969 | normalized growth (locus YNL183C, strain NPR1, stronger effect = lower value): 0.281 (active) | normalized growth (locus YNL207W, strain RIO2, stronger effect = lower value): 0.97 | normalized growth (locus YNL222W, strain SSU72, stronger effect = lower value): 0.983 | normalized growth (locus YNL307C, strain MCK1 (second series), stronger effect = lower value): 0.553 (active) | normalized growth (locus YOL078W, strain AVO1, stronger effect = lower value): 0.982 | normalized growth (locus YOL136C, strain PFK27, stronger effect = lower value): 0.719 | normalized growth (locus YOR061W, strain CKA2, stronger effect = lower value): 0.732 | normalized growth (locus YOR119C, strain RIO1, stronger effect = lower value): 0.524 (active) | normalized growth (locus YOR231W, strain MKK1, stronger effect = lower value): 0.5 (active) | normalized growth (locus YOR329C, strain SCD5, stronger effect = lower value): 0.982 | normalized growth (locus YPL031C, strain PHO85, stronger effect = lower value): 0.43 (active) | normalized growth (locus YPL153C, strain RAD53, stronger effect = lower value): 0.481 (active) | normalized growth (locus YPL204W, strain HRR25, stronger effect = lower value): 0.529 (active) | normalized growth (locus YPL209C, strain IPL1, stronger effect = lower value): 0.98 | normalized growth (locus YPL256C, strain CLN2, stronger effect = lower value): 0.44 (active) | normalized growth (locus YPR025C, strain CCL1, stronger effect = lower value): 0.977 | normalized growth (locus YPR106W, strain ISR1, stronger effect = lower value): 0.97 | normalized growth (locus YPR111W, strain DBF20, stronger effect = lower value): 0.967 | normalized growth (strain NNK1, stronger effect = lower value): 0.953 | normalized growth (strain TSCII, stronger effect = lower value): 0.981

CC(C)(C)OC(=O)NC1CCN(C(=O)c2ccc(Cl)cc2Cl)CC1
normalized growth (locus YAL013W, strain DEP1, stronger effect = lower value): 1 | normalized growth (locus YBR229C, strain ROT2, stronger effect = lower value): 0.993 | normalized growth (locus YCL061C, strain MRC1, stronger effect = lower value): 1.01 | normalized growth [1]: 0.995 | normalized growth (locus YDL134C, strain PPH21, stronger effect = lower value): 0.999 | normalized growth (locus YDR150W, strain NUM1, stronger effect = lower value): 0.95 | normalized growth (locus YEL061C, strain CIN8, stronger effect = lower value): 1 | normalized growth (locus YGR078C, strain PAC10, stronger effect = lower value): 1 | normalized growth (locus YGR229C, strain SMI1, stronger effect = lower value): 1.01 | normalized growth [2]: 1.11 | normalized growth (locus YHR087W, strain rtc3, stronger effect = lower value): 0.996 | normalized growth (locus YJL187C, strain SWE1, stronger effect = lower value): 1.01 | normalized growth (locus YJR043C, strain POL32, stronger effect = lower value): 0.997 | normalized growth (locus YJR075W, strain HOC1, stronger effect = lower value): 0.999 | normalized growth (locus YKL190W, strain CNB1, stronger effect = lower value): 1.01 | normalized growth (locus YLR039C, strain RIC1, stronger effect = lower value): 1.02 | normalized growth (locus YLR058C, strain SHM2 (second series), stronger effect = lower value): 1 | normalized growth (locus YLR085C, strain ARP6, stronger effect = lower value): 1.03 | normalized growth (locus YLR262C, strain YPT6, stronger effect = lower value): 1.09 | normalized growth (locus YML094W, strain GIM5, stronger effect = lower value): 1.04 | normalized growth (locus YMR219W, strain ESC1, stronger effect = lower value): 0.996 | normalized growth (locus YMR263W, strain SAP30, stronger effect = lower value): 0.989 | normalized growth (locus YMR307W, strain GAS1, stronger effect = lower value): 0.824 | normalized growth (locus YNL128W, strain TEP1, stronger effect = lower value): 1.01 | normalized growth (locus YNL153C, strain GIM3, stronger effect = lower value): 1 | normalized growth (locus YNL298W, strain CLA4 (second series), stronger effect = lower value): 1.01 | normalized growth (locus YNL322C, strain KRE1, stronger effect = lower value): 0.995 | normalized growth (locus YNR030W, strain Alg12, stronger effect = lower value): 1.02 | normalized growth (locus YPL055C, strain LGE1, stronger effect = lower value): 1.08 | normalized growth (locus YPL241C, strain CIN2, stronger effect = lower value): 1.01 | normalized growth (locus YPR135W, strain CTF4, stronger effect = lower value): 1
